# Source: PubChem (National Center for Advancing Translational Sciences (NCATS))
# Compounds with a hit are over-represented: about 0.93% of the library has one in this group of screens.
# Coupling enz: counter-screen for Giardia aldolase inhibitors: coupling enzyme system | coupling enzyme system counterscreen, AmpLite Red fluorescence | activity change, negative = inhibition, % at 58.2 µM, hits read low | actives 0.67% (n = 290,000) | AID 2472; in the data active means activity change below about -30%
#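 Activity here indicates interference with the coupling reaction, not aldolase inhibition. Compounds at 57.5 uM final met coupling enzymes for 10 min at RT; substrate and AmpLite Red detection followed, with a 525/598 nm fluorescence read after 20 min.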
# TRb-SRC2 inh: inhibitors of human thyroid hormone receptor beta-SRC2 interaction; TRbeta-SRC2 peptide binding, fluorescence polarization; receptor liganded with 1 µM T3; Potency, µM (series often up to 106 µM), without a hit: top-dose activity change, negative = inhibition, usual class: inhibitors; actives 0.065% (n = 280,000); active means well fitted inhibition curve with a large enough effect; inconclusive means small, poorly fitted or top-dose-only effect, or effect the other way;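 further: potency means the concentration at half of the fitted maximal effect; plate controls were bound peptide for no effect and peptide without receptor for full effect; nearly all actives have a fitted effect of over 50% in size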
# Target sequence (P10828 whole entry, looked up): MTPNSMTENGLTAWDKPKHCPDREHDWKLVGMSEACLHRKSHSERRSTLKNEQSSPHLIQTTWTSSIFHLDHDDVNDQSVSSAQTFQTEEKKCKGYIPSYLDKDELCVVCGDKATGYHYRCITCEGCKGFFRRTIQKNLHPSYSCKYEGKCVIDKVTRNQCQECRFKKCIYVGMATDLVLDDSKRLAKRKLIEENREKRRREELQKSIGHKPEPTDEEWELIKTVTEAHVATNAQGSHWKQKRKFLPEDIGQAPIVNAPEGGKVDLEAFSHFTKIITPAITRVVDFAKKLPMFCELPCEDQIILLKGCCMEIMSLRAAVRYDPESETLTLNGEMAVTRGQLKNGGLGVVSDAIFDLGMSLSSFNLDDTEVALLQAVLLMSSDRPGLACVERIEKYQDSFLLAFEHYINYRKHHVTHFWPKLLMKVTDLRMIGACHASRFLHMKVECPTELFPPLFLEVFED
#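 Human TRb ligand-binding domain (0.6 uM) is mixed with 20 nM Texas Red SRC2 peptide and 1 uM T3; after compound addition and 5 hr at ambient temperature, polarization is measured and normalized to unbound and bound controls.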
# GoLoco inh red: blocks human Gai1 binding to RGS12 GoLoco peptide, red readout. P63096. Gai1:RGS12 GoLoco peptide FP, rhodamine, 10 min. Potency, µM (series often up to 61.6 µM), without a hit: at the top dose activity, negative = inhibition, hits mostly inhibitors. actives 0.44% (n = 230,000). AID 880; active means well fitted inhibition curve with a large enough effect, not every such curve was filed as active; inactive means no such curve, though single readings can be large or run the other way; further: potency means the concentration at half of the fitted maximal effect; nearly all actives have a fitted effect of over 30% in size
# TexasRed fluor: alters Texas Red total fluorescence, flagging assay interference. TRb/SRC2 Texas Red total fluorescence interference. Potency, µM (series often up to 106 µM), without a hit: at the top dose fluorescence change, negative = quenching. actives 0.29% (n = 280,000); active means well fitted curve in either direction with a large enough effect; inconclusive means small, poorly fitted or top-dose-only effect; further: potency means the concentration at half of the fitted maximal effect
#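 Flags fluorescent or light-absorbing compounds by total fluorescence, S + 2P, at 555 nm excitation and 632 nm emission. Mixture: 20 nM Texas Red SRC2 peptide, 0.6 uM human TRb LBD, 1 uM T3, 5% DMSO; compound exposure 5 h at ambient temperature.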
# Numbers without * were called inactive; ? = inconclusive; . = not tested or not shown; ! = not confirmed by another sample; [ ] = another dose, or the depositor's remark. Unless noted, on the % scale 0 is the no-effect control and ±100 the full control effect.
SMILES,Coupling enz,TRb-SRC2 inh,GoLoco inh red,TexasRed fluor
CCCCn1c(SCC(=O)NC(C)CC)nc2ccc(N3CCOCC3)cc2c1=O (configuration not stated),-36*,-8%,-14%,-5%
CCC1=C(c2ccc(C)cc2)S(=O)(=O)N=C1N1CCC(C(=O)Nc2ccccc2F)CC1,.,-5%,.,-19%
Cc1cc(OCCCSc2nc(-c3ccc(C(C)(C)C)cc3)nc3cc(=O)[nH]n23)ccc1Cl,.,-1%,.,1%
Cc1ccc(N=C2NC(=O)/C(=C/C=C/c3ccco3)S2)cc1,-1,?,25%,40µM*[quencher]
CC(=O)/C(C[N+]1(C)CCCCC1)=N\O,1,-7%,3.2µM*,0%
CCC(=O)N(C1=C(NC)C(=O)c2ccccc2C1=O)C(C)C,-41*,0%,-3%,0%
CCc1nn(-c2ccccc2)c2nc(-c3cccc(OC)c3)c3cc(OC)c(OC)cc3c12,.,2%,.,-8%
C=CC1=C2C=C(C3CC3)N(Cc3ccccc3)C=C2C(=O)C(C)(OC(=O)c2ccco2)C1=O (configuration not stated),-36*,2%[11.2 µM],11%[14.2 µM],0%[11.2 µM]
CCOc1ccc(NC(=O)Cn2c(=O)cc(C)c3c(C)nn(-c4ccc(CC)cc4)c32)cc1,.,-9%,.,2%
COC(=O)c1ccccc1-c1ccc(C(c2c(C)[nH][nH]c2=O)c2c(C)[nH][nH]c2=O)o1,-1,4%,6%,-1%
Cc1ccc(CN2CCN(/N=C/c3ccc(C(=O)O)cc3)CC2)cc1,-2,-6%,-10%,0.063µM*[quencher]
COc1ccc(CSc2nc(C)cc(=O)[nH]2)cc1Br,13,-11%,-1%,2%
Cc1csc(NC(=O)c2cc(-c3ccco3)nc3ccccc23)n1,-3,-21%[53 µM],35%,7.1µM*[quencher]
CC(=O)OCCCCCCCCCCC[N+]1(C)CCCCC1,0,0%,11%,0%
CSc1ccc(CCNC(=O)CCCn2c(=O)c3cccn3c3ccccc32)cc1,.,-1%,.,2%
CNC1=C(N(C(C)=O)c2ccc(Br)cc2)C(=O)c2ccccc2C1=O,-56*,-22%,8%,-5%
Oc1ccc2ccccc2c1/C=N/Nc1ccccc1,-26,-1%,-10%,0%
O=c1c2ccccc2sn1-c1cc(S(=O)(=O)N2CCOCC2)ccc1N1CCOCC1,-3,.,3.5µM*,.
CCN(CC)S(=O)(=O)c1cccc(C(=O)N/N=C/c2cc(OC)c(O)c(OC)c2)c1,-1,-4%,-6%,?
CCCN1CCN(CCNC(=O)Nc2cc(C)ccc2OC)CC1,.,-5%,.,0%
Cc1c(C(=O)N/N=C/c2cccs2)nc2ccccn12,4,-21%[53 µM],-3%,178µM*[quencher]
Cc1c(-c2ccc(Cl)cc2)c(=O)oc2c(CN3CCN(CCO)CC3)c(O)ccc12,.,-12%,.,0%
Oc1ccc(C(c2ccc(O)cc2)C(Cl)(Cl)Cl)cc1,.,2%[201 µM],.,-1%[201 µM]
COc1ccc(NC(=O)CC(C)S(=O)(=O)c2ccc3c(c2)NC(=O)CO3)cc1OC (configuration not stated),.,-2%,.,-4%
COc1cc2sc(C)nc2c2ccccc12,-32*,.,.,.
SMILES,Coupling enz,TRb-SRC2 inh,GoLoco inh red,TexasRed fluor
CCCOc1cc(N)ccc1C(=O)OCCN(CC)CC,-2,-5%[53 µM],-13%[21.6 µM],-1%[53 µM]
Cc1ccc(CN2C(=O)CC(c3ccc(Cl)cc3)c3c(C)nn(-c4nc(C)cc(C)n4)c32)cc1 (configuration not stated),.,-8%,.,4%
O=c1c(-c2cc(F)cc(F)c2)nc2cnc(N3CCNCC3)nc2n1-c1ccccc1,3,.,181%,.
COc1cccc(CN2CCc3nc(Nc4ccc5c(c4)OCCO5)ncc3C2)c1OC,.,-7%,.,0%
NC(C(=O)O)C(O)c1ccc(O)c(O)c1 (configuration not stated),.,6%,2%,-17%
COC1=C2C[C@@H](C)C[C@H](OC)[C@H](O)[C@@H](C)/C=C(\C)[C@H](OC(N)=O)[C@@H](OC)/C=C\C=C(/C)C(=O)NC(=CC1=O)C2=O,-65*,1%,.,-7%
CN(C)c1ccc(/C=C(/C(=O)c2ccc(Cl)cc2Cl)n2cncn2)cc1,2,-9%,43%,31623µM*[quencher]
CC1(C)Cc2c(C#N)c(NC3CCCCC3)nc(-c3ccco3)c2CO1,-30*,-9%,3%,3%
CC(C)(C)c1cc(CN2CCCCC2)cc(C(C)(C)C)c1O,-56*,5%,-5%,4%
CCCCOCCOCCO,.,-8%[201 µM],.,-2%[201 µM]
Cc1cc(C)c2c(CC(=O)N(Cc3ccc(N(C)C)cc3)Cc3ccco3)coc2c1,.,-8%,.,?
CCCCn1c(SCC(=O)NCc2ccccc2)nc2ccc(N3CCOCC3)cc2c1=O,-37*,-18%,-1%,0%
COC(=O)c1ccc(-c2nc3cc(Cl)c(N)cc3s2)cc1,-32*,5%,-2%,-5%
Oc1ccc(C=Nc2cccc3ccccc23)c(O)c1,-35*,.,.,.
Cc1cc(=O)c2c(O)c3c(O)cc(O)c4c5c(O)cc(O)c6c(O)c7c(=O)cc(C)c8c1c2c(c34)c(c65)c78,-10,13µM*,4.5µM*,14µM*[fluorescent]
COc1ccccc1/C=C/C(=O)OC(C)CN1CCOCC1 (configuration not stated),-45*,3%,-18%,-6%
COc1ccc(CNC(=O)c2cnc3sc(N4CCCCCC4)nn3c2=O)cc1,.,0%,.,1%
CCCCOCC(C)OCC(C)O (configuration not stated),.,5%[201 µM],.,-4%[201 µM]
Cc1c(CCO)c(=O)[nH]n1S(=O)(=O)c1ccccc1,3,4%,1%,-1%
O=C(Nc1cccc(C(=O)N2CCN(c3cccc(Cl)c3)CC2)c1)c1nsc2ccccc12,.,-6%,.,-2%
CC1(OC(=O)C2CCCC2)C(=O)C=C2C=C(c3ccsc3)N(CC3CC3)C=C2C1=O (configuration not stated),-34*!,3%[11.2 µM],9%[14.2 µM],-1%[11.2 µM]
Cc1cc(NC(=O)CSc2cc(Cl)ccc2Cl)n(-c2ccccc2)n1,-8,-23%[53 µM],-24%,32µM*[quencher]
O=C1C(=Cc2cccn2-c2ccc(O)cc2)C(=O)c2ccccc21,-1,-2%,20µM*,-3%
C=C[Si](C)(C)O[Si](C)(C)C=C,.,3%[201 µM],.,-3%[201 µM]
COc1ccc(N2C(=O)[C@@H]3[C@H](C2=O)[C@H]2c4ccccc4C=CN2[C@@H]3C(C)=O)cc1,-42*,-6%,37%,0%
Cc1c2cnn(-c3ccccc3)c(=O)c2c(C)n1CCCC(=O)Nc1cccc(F)c1,.,3%,.,-1%
